The values that follow come from the OligoGym collection.
Further: reference of the scale not given here.

In one assay the target is TPPP3. Nature of the assay: pooled miR-30 sensor sort-seq; sequence = guide strand. To be noted: shRNA.
The sequence TTTAGTGACGCCCACATTGGCT came in with a sensor-assay potency score (higher = more potent) of -0.692. On the same count and under the same terms, the figure for TTGCAGTCCTTGCACAGCTTGG is -0.971; for TTGCCATTCATCTCTTGCCCAC it is -1.13.

The next assay concerns the target TPRX1. The description is as above. To be noted: shRNA.
Regarding TAGGGGTAGGAGCAGCTCTGTG, the sensor-assay potency score (higher = more potent) was -1.84. On the same count and under the same terms, the value for TTGGAGCTGGGACTGAGCCTGA was -0.894. On the same count and under the same terms, the figure for TGGTGGAGGCTGCAGATCGTGG is -1.98; for TCGGGCTTGGGATCTGAGCTGG it is -0.605.

Take TGAAGTGAGGGAATAACTGGGT: the sensor-assay potency score (higher = more potent) was determined as 0.243. Still for that read-out and setting: the value for TAGAGTCATCCCCTTCTTGGTA was -0.907; that for TTTCATTCACAGAGCCACCCTC was -0.302. Turning to TTGAACCACACCTGCAGCTGTT, the sensor-assay potency score (higher = more potent) was -0.741. Regarding TTGCCCATAGAGTCATCCCCTT, the sensor-assay potency score (higher = more potent) was -0.764. Same read-out and setting: the value for TTCATTCACAGAGCCACCCTCC was -0.83.

TTCTTGGTACTGAGAGGTCATG: the sensor-assay potency score (higher = more potent) was -1.73. On the same count and under the same terms, the value for TGAACCACACCTGCAGCTGTTG was -0.826.

For a further assay, the target named is TRAFD1. The assay is described as above. The conditions noted are these: shRNA.
TGCAGTTGTCACACAGTCGAGT had a sensor-assay potency score (higher = more potent) of -0.879.

As for TTTATGTCACTGAGAGACCTGG, the sensor-assay potency score (higher = more potent) is -0.674. On the same count and under the same terms, the value for TTATTCTGAATTGAAACCTGGG was 0.55; that for TTGGTTGGTAGTTCTATTGTGG was -0.193; that for TAACTGGTTACTTGCAGCCTGT was -0.902. On the same count and under the same terms, the figure for TTCTATTGTGGAAAACATCTGA is 0.311; for TTTGCCTTTGCAGTTCTGCTGC it is 0.136. TTCCTGCTTAGTATCATCCAGG displayed a sensor-assay potency score (higher = more potent) of -0.814. The same measure, in the same setting: the value for TTGCAGTTGTCACACAGTCGAG was -1.47. The same measure, in the same setting: the figure for TTGCACTCTCTTCACCACCCTC is -0.942; for TTCTTCAAACAGATTATTCTGA it is 0.585.

The target in a further assay is TRAPPC2L. Described as above. To be noted: shRNA.
Sequence TTGGAGTTGGTGACGTAGCCGT gave a sensor-assay potency score (higher = more potent) of -0.459. Same read-out and setting: the figure for TGTAGCTTCCGGAACATGCTGC is 0.0954. On the same count and under the same terms, the value for TACCTTGTAGTCCTCCGTGGGG was -0.92; that for TTGCACATCACGTCTGTGTAGG was 0.239; that for TATACCTTGTAGTCCTCCGTGG was 0.16.

The sequence TTGTGTAGCTTCCGGAACATGC returned a sensor-assay potency score (higher = more potent) of -0.801. TTGAGAGAACATGCACAGCTGC had a sensor-assay potency score (higher = more potent) of -0.482. TTTCGTTGTCTCGAAGGGCTGT displayed a sensor-assay potency score (higher = more potent) of 0.949. TTCAGCTCGTTCTCCGTAGGGG: the sensor-assay potency score (higher = more potent) came to 0.103. Still for that read-out and setting: the value for TAGTTGAGAGAACATGCACAGC was -1.15; that for TTCGTTGTCTCGAAGGGCTGTG was 0.76; that for TGTGTAGGAGTTGTGTAGCTTC was 0.492.
